Experimental data reported in the supplement of paper PMC9694430.
Where a name gives a salt, the structure may show the parent alone.

Assays:
Test in all cases: thermal shift delta Tm vs DMSO control; higher = stronger stabilization (binding)
Conditions in all cases: 12.5 µM; protein concentration 2 µM
LOC_OS02G45750-cb003 = test system: LOC_OS02G45750-cb003
Outline: (§1)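 Thermal shift values come from differential scanning fluorimetry on purified rice kinase domains made in E. coli, with melting temperatures obtained from Boltzmann fits. Samples of 19.5 μl held 2 μM kinase, 100 mM potassium phosphate pH 7.5, 150 mM NaCl, 10% glycerol, 5 × SYPRO Orange and compound in DMSO, and were heated from 25°C to 95°C at 0.05°C/s. Each shift is a triplicate mean relative to the DMSO-only protein sample.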

LOC_OS02G54510-cb004 = test system: LOC_OS02G54510-cb004
Outline: as §1

LOC_OS03G04050-cb001 = test system: LOC_OS03G04050-cb001
Outline: as §1

LOC_OS03G12390-cb001 = test system: LOC_OS03G12390-cb001
Outline: as §1

LOC_OS03G27990-cb004 = test system: LOC_OS03G27990-cb004
Outline: as §1

LOC_OS03G50450-cb001 = test system: LOC_OS03G50450-cb001
Outline: as §1

LOC_OS03G50810-cb003 = test system: LOC_OS03G50810-cb003
Outline: as §1

LOC_OS04G35114-cb001 = test system: LOC_OS04G35114-cb001
Outline: as §1

LOC_OS04G38480-cb003 = test system: T1, LOC_OS04G38480-cb003
T1 sequence (whole entry): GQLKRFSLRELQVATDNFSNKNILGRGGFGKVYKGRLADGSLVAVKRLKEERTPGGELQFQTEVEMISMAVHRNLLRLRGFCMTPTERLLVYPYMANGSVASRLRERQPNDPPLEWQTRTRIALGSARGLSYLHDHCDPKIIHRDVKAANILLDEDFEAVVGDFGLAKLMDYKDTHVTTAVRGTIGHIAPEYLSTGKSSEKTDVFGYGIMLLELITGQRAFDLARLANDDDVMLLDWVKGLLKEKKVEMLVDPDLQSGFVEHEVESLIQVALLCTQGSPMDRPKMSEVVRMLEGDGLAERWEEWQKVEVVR
Outline: as §1

LOC_OS04G41100-cb001 = test system: T2, LOC_OS04G41100-cb001
T2 sequence (whole entry): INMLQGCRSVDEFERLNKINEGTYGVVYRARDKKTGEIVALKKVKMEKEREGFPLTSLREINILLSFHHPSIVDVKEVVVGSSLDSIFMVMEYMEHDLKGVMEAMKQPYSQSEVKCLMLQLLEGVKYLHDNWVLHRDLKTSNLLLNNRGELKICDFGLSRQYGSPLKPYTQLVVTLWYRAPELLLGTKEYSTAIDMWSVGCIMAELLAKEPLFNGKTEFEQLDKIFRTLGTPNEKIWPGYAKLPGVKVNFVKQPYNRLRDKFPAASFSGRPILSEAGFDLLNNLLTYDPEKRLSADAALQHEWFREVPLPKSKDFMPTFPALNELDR
Outline: as §1

LOC_OS04G57630-cb004 = test system: LOC_OS04G57630-cb004
Outline: as §1

LOC_OS05G07850-cb002 = test system: LOC_OS05G07850-cb002
Outline: as §1

LOC_OS05G16824-cb004 = test system: LOC_OS05G16824-cb004
Outline: as §1

LOC_OS05G28520-cb001 = test system: LOC_OS05G28520-cb001
Outline: as §1

LOC_OS05G30820-cb001 = test system: LOC_OS05G30820-cb001
Outline: as §1

LOC_OS05G43570-cb004 = test system: LOC_OS05G43570-cb004
Outline: as §1

LOC_OS06G16330-cb003 = test system: LOC_OS06G16330-cb003
Outline: as §1

LOC_OS06G22820-cb001 = test system: T3, LOC_OS06G22820-cb001
T3 sequence (whole entry): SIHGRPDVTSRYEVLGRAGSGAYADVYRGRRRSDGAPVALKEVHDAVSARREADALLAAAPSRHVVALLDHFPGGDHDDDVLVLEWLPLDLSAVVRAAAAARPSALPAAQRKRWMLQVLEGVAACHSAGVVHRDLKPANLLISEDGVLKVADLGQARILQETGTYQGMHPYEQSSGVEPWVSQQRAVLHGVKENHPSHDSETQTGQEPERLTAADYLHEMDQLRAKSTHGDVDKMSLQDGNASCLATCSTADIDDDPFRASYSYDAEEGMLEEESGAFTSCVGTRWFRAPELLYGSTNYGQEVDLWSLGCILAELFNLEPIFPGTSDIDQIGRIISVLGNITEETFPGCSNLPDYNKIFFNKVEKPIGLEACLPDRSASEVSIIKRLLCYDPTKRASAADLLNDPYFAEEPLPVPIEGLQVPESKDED
Outline: as §1

LOC_OS07G06570-cb004 = test system: LOC_OS07G06570-cb004
Outline: as §1

LOC_OS07G07230-cb001 = test system: LOC_OS07G07230-cb001
Outline: as §1
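Further: purified Escherichia coli-expressed rice kinase domain construct.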

LOC_OS06G16330-cb003, sequence (as listed by the source): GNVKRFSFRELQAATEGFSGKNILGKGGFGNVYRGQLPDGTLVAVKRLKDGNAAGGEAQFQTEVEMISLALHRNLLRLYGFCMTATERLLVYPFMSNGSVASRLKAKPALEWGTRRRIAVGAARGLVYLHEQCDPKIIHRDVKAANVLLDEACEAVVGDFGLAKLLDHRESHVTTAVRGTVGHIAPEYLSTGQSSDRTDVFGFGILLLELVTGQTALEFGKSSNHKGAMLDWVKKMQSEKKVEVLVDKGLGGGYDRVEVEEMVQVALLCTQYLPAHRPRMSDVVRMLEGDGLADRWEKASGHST

Structure (SMILES)	thermal shift delta Tm (LOC_OS02G45750-cb003) [°C]	thermal shift delta Tm (LOC_OS02G54510-cb004) [°C]	thermal shift delta Tm (LOC_OS03G04050-cb001) [°C]	thermal shift delta Tm (LOC_OS03G12390-cb001) [°C]	thermal shift delta Tm (LOC_OS03G27990-cb004) [°C]	thermal shift delta Tm (LOC_OS03G50450-cb001) [°C]	thermal shift delta Tm (LOC_OS03G50810-cb003) [°C]	thermal shift delta Tm (LOC_OS04G35114-cb001) [°C]	thermal shift delta Tm (LOC_OS04G38480-cb003) [°C]	thermal shift delta Tm (LOC_OS04G41100-cb001) [°C]	thermal shift delta Tm (LOC_OS04G57630-cb004) [°C]	thermal shift delta Tm (LOC_OS05G07850-cb002) [°C]	thermal shift delta Tm (LOC_OS05G16824-cb004) [°C]	thermal shift delta Tm (LOC_OS05G28520-cb001) [°C]	thermal shift delta Tm (LOC_OS05G30820-cb001) [°C]	thermal shift delta Tm (LOC_OS05G43570-cb004) [°C]	thermal shift delta Tm (LOC_OS06G16330-cb003) [°C]	thermal shift delta Tm (LOC_OS06G22820-cb001) [°C]	thermal shift delta Tm (LOC_OS07G06570-cb004) [°C]	thermal shift delta Tm (LOC_OS07G07230-cb001) [°C]
COc1cc2c3cc1Oc1c(OC)c(OC)cc4c1[C@@H](Cc1ccc(O)c(c1)Oc1ccc(cc1)C[C@@H]3N(C)CC2)N(C)CC4 [Berbamine (dihydrochloride)]	0	-0.14	0.28	-0.42	-0.08	0.16	-0.29	0.22	0.37	0.23	-0.01	-0.48	-7.42	-0.11	0.47	0.27	-0.31	0.13	0.83	0.33
CS(=O)(=O)CCNCc1ccc(-c2ccc3ncnc(Nc4ccc(OCc5cccc(F)c5)c(Cl)c4)c3c2)o1	-0.27	0.18	0.24	0.39	0.11	0.01	0.17	0.48	0.99	0.27	-0.1	1.34	-0.68	0.97	0.44	0.61	-0.63	1.04	0.83	0.48
CCN(CC)CCCCNc1ncc2cc(-c3cc(OC)cc(OC)c3)c(NC(=O)NC(C)(C)C)nc2n1	1.08	0.28	0.67	0.06	0.5	0.93	0.47	0.79	0.83	0.46	-0.1	-0.15	-2.16	0.72	0.45	0.68	-0.04	0.57	1.02	0.36
N#CC(=C(/N)Sc1ccccc1N)/C(C#N)=C(\N)Sc1ccccc1N	0.68	-0.59	0.78	1.33	0.63	0.62	0.78	-0.47	-1.15	0.28	-0.53	-1.4	-1.67	1.16	0.39	0.33	1.2	1.19	-0.22	0.58
Cc1ccc(C(=O)Nc2ccc(Oc3cc4cnn(C)c4cc3-c3cn[nH]c3)c(F)c2)c(=O)n1-c1ccc(F)cc1	1.6	0.17	1.07	0.61	0.79	1.3	1.13	0.73	3.19	1.32	1.06	12.9	0.64	0.91	0.24	1.08	5.02	1.28	1.37	-0.23
N#Cc1ccc2ncnc(NCCc3ccccc3)c2c1 [Senexin A]	1.15	0.03	0.34	1.84	0.37	0.68	0.83	1.3	1.69	0.25	0.34	4.61	4.32	0.11	0.16	0.23	2.48	0.4	1.46	0.54
CNC(=O)c1cc(Oc2ccc3nc(N[C@@H]4CCCC[C@H]4O)sc3c2)ccn1	0.99	-0.11	0.37	0.22	0.15	0.65	0.6	0.24	1.59	0.59	0.41	0.33	2.01	0.77	0.47	0.57	0.27	0.57	0.18	0
CCCNC(=O)Nc1ccc(Oc2ncnc3cc(OC)c(OC)cc23)cc1Cl	-0.23	-0.21	-0.21	0.74	-0.33	-0.08	0.49	0.48	-0.17	-0.34	0.94	5.45	-1.66	-0.19	0.49	0.07	1.43	0.78	0.73	0.03
Cc1ccc(NC(=O)Nc2cc(C(F)(F)F)ccc2F)cc1Nc1ccc2c(c1)NC(=O)/C2=C\c1ccc[nH]1	0.48	-0.12	1.3	1.34	0.77	1.31	1.99	-0.61	-1.28	0.8	0.83	1.9	2.11	0.81	0.73	1.98	1.54	1.12	-0.24	1.34
Cn1cnc2c(F)c(Nc3ccc(Br)cc3Cl)c(C(=O)NOCCO)cc21 [Selumetinib (AZD6244)]	0.34	0.31	0.26	0.11	-0.04	-0.25	0.02	0.24	0.38	0.75	-0.08	-0.01	-2	0.43	0.51	0.42	0.02	0.61	0.8	0.42
CC1(C)OCCn2c1nc1c(N3CCOCC3)nc(-c3cnc(N)nc3)nc12	-0.63	0.42	0.09	-0.14	0.19	0.18	0.33	0.39	0.75	-0.13	0.29	1.01	-0.61	0.5	0.57	0.76	2.07	0.14	1.2	0.43
